PubChem BioAssay AID485 (The Scripps Research Institute Molecular Screening Center, 2006)
About 460 (0.27%) of roughly 170,000 compounds were called active. This is one part of a sample in which actives are shown more often than they occur. Values without a mark were called inactive.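 Rule for the calls: active = inhibition above the plate cutoff, the mean inhibition of test wells on that plate plus 3 SD (cut at about 28% in these data); inactive = the rest.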

The compounds below were run against Sphingosine 1-phosphate receptor 3 (Homo sapiens) (UniProt Q99500) (assay: S1P3 receptor antagonists, primary screen, cell-based (AID 485;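 note: cells challenged with S1P at its EC80 of 0.8 µM; blue over green emission ratio from cleaved BLA substrate after 4 h stimulation; 0% = S1P-stimulated wells and 100% = unstimulated DMSO-only wells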)). Conditions: CHO S1P3 NFAT-BLA reporter, FRET fluorescence, antagonist mode; at 4.98 µM; active compounds read high.
Chain of Sphingosine 1-phosphate receptor 3 (Homo sapiens) (Q99500 whole entry, looked up): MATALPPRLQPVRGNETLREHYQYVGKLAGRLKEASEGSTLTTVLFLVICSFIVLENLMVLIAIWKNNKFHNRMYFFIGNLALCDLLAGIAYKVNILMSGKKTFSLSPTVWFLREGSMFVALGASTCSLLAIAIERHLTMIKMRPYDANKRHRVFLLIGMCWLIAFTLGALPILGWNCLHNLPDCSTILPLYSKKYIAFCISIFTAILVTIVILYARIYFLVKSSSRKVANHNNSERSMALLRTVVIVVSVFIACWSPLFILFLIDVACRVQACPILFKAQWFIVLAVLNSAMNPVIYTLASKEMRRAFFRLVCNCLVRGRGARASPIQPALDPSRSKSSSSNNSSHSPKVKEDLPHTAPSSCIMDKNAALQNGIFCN

Structure (SMILES)	inhibition
CC(=O)NC(CC(=O)Nc1nccs1)c1ccccc1 (configuration not stated)	-11.7%
CCOc1cc(NS(=O)(=O)c2ccc(OC)cc2)c(OCC)cc1NC(C)=O	-10.8%
N#CCCCn1c(O)c(N=NC(=O)C(O)c2ccccc2)c2ccccc21 (configuration not stated)	5.47%
Cc1c(/C=N\NC(=O)c2cc3ccccc3o2)c2ccccc2n1C	9.64%
Cc1ccc(NC(=O)Nc2cc(-c3ccccc3)nn2C)cc1Cl	6.92%
CCc1ccc(S(=O)(=O)NCC(O)COc2ccc(OC)cc2)cc1 (configuration not stated)	11.9%
CC(NC(=O)C(=O)N/N=C/c1ccc(Cl)cc1)c1ccccc1 (configuration not stated)	-3.11%
N#C/C(=C/c1ccc(-c2ccccc2[N+](=O)[O-])o1)C(=O)NCCN1CCCCC1	-1.3%
O=C(c1cc(COc2c(F)cccc2F)on1)N1CCSCC1	10.4%
O=C(N/N=C/c1cccc([N+](=O)[O-])c1)c1ccncc1	-7.73%
COc1ccc(CN2C(=O)C(C)S/C2=N/N=C/c2ccco2)cc1 (configuration not stated)	-5.66%
O=S1(=O)CC/C(=N\Nc2ccc(F)cc2)c2ccsc21	3.45%
CC(C)Cc1nnc(NC(=O)CCC(=O)Nc2ccc3cn[nH]c3c2)s1	-0.32%
Cc1nc2sc(C(=O)c3ccccc3)c(N)c2c2c1CCCC2	26.9%
O=C1c2ccccc2NC(c2ccccn2)N1NS(=O)(=O)c1ccccc1 (configuration not stated)	-20%
COc1ccc(NC(=O)CN2C(=O)CSC2=O)cc1	4.71%
CNC(=O)Nc1cc(C(C)(C)C)no1	92.8% (active)
CCCCC(=O)NCc1ccc(F)cc1	6.82%
Cc1cc(C)n(CC(C)NCc2c(C(=O)N3CCOCC3)nc3c(C)cccn23)n1 (configuration not stated)	16%
CCC(C)c1ccc(NC(=S)NCc2ccccn2)cc1 (configuration not stated)	6.58%
Cc1nc(CNS(=O)(=O)c2cc([N+](=O)[O-])ccc2C)cs1	10.3%

Structure (SMILES)	inhibition
S=C(NCc1ccco1)Nc1ccc2c(c1)OCCO2	-9.96%
CCn1ccnc1CN1CCCC(C(=O)c2ccc3c4c(cccc24)CC3)C1 (configuration not stated)	-14.3%
O=C(c1ccc(F)cc1)n1cc(C(=S)N2CCOCC2)c2ccccc21	16.1%
COc1ccc(CCNC2=CC(=O)CC(C)(C)C2)cc1	-7.01%
Cc1ccc(/C=C/C(=O)O)cc1S(=O)(=O)N1CCC(Cc2ccccc2)CC1	-2.15%
CC(C)Oc1ccc(CCC(=O)NNC(=S)NCc2ccccc2)cc1	11.1%
CN(CC(=O)Nc1cccc(F)c1)CC(=O)Nc1cccc([N+](=O)[O-])c1	-5.5%
CCOC(=O)CC1C(=O)NCCN1C(=O)COc1ccc(Br)cc1C (configuration not stated)	-25.1%
COCCCNC(=O)Cn1c(=O)n(Cc2ccccc2Cl)c(=O)c2cc(OC)c(OC)cc21	-15.6%
O=C(NCCN1CCOCC1)c1ccc2c(c1)N(Cc1ccc(Cl)cc1)CCS2	1.26%
Cc1cccc2c1N(CCOc1ccccc1)C(=O)C2=O	-6.34%
CCN(CC)C(=O)C(=O)c1cn(CC(=O)NCc2ccc3c(c2)OCO3)c2ccccc12	1.34%
CCCCCC1CCC(c2nnc(SCC(C)=O)o2)CC1 (configuration not stated)	-22.3%
CCC(=O)/C=C1\Sc2ccccc2N1CC	1.3%
CC(CNS(=O)(=O)c1ccc(Br)cc1)CN(C)C (configuration not stated)	-2.53%
COc1ccc(-n2cc(CN(C)Cc3n[nH]c(=O)[nH]3)c(-c3cccc(F)c3)n2)cc1	0.22%
O=C(O)c1ccccc1OCc1ccccc1Cl	8.64%
COCCn1c(SCC(=O)c2[nH]c(C)c(C(C)=O)c2C)nc2ccccc2c1=O	-13.7%
COc1ccc(-n2ncc3c(N4CCc5ccccc54)ncnc32)cc1	13.4%
Cc1ccc(NC(=O)NNC(=O)c2sccc2-n2cccc2)cc1	8.38%
CN(c1ccccc1)S(=O)(=O)c1ccc(Cl)c(C(=O)OCC(N)=O)c1	-15.6%

Structure (SMILES)	inhibition
NS(=O)(=O)c1ccc(CNC(=O)c2cnccn2)cc1	-4%
O=[N+]([O-])c1ccc2[nH]c3c(c2c1)CCCC3O (configuration not stated)	12.7%
C[C@@H](NC(=O)OC(C)(C)C)c1nnc(S(=O)(=O)Cc2ccccc2)o1	-3.71%
CCN1/C(=C/c2ccc3ccc(C)cc3[n+]2CC)Sc2ccccc21	25.1%
CN1C=CC=C/C1=C1\SC(=S)N(Cc2ccccc2)C1=O	-8.73%
Cc1cccc(C(=O)Nc2ccc3c(c2)C(=O)N(CC(C)C)C3=O)c1	2.56%
CCN1/C(=C\c2ccc3ccccc3[n+]2CC)Sc2cc(C)ccc21	31.2% (active)
CCOC(=O)c1c(C)[nH]c(C2=NNC(=NC(C)COC)SC2)c1C (configuration not stated)	-26%
CC(C)(C)c1ccc(CCC2OCC(CN3CCOCC3)O2)cc1 (configuration not stated)	10.3%
Cc1nc2cc(NC(=O)NC3CC3)ccc2n1C	-13.8%
NS(=O)(=O)c1ccc(NC(=O)COC(=O)c2cc3ccccc3oc2=O)cc1	11.2%
CC(C)CNC(=O)C(=O)NCc1ccccc1	1.01%
Cc1c(NC(=O)CSc2nnnn2-c2ccc(C(=O)O)cc2)c(=O)n(-c2ccccc2)n1C	7.84%
Nc1ccccc1Sc1cc(Cl)nnc1Cl	1.23%
CCOc1cnc(-c2c(-c3ccccc3Cl)noc2C)o1	-6.23%
CCOc1cc(N2CCOCC2)c(OCC)cc1NC(=O)c1ccc(C)s1	2.86%
Cc1nn(-c2ccc([N+](=O)[O-])cc2)c(N)c1-c1ccccc1	-7.46%
Brc1ccc(-c2nn[nH]n2)cc1	-7.13%
Cc1cc(N/N=C/c2ccccc2F)c2ccccc2n1	-3.58%
Nc1nc(NCC2CCCO2)nc(Nc2ccccc2F)c1[N+](=O)[O-] (configuration not stated)	6.85%
